# Laboratory results reported in PubChem BioAssay.
# Records with an inconclusive call do not appear. Active and inactive are the calls of the source.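 Rule for the calls, unless noted: active = GFP signal, as percent of the solvent control, above the screen mean plus 3 SD, about 149; inconclusive = no reading because the compound's own fluorescence upset strain identification; inactive = the rest.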
# Assays:
# [1] = rapamycin-like changes in RPL19A-GFP expression – cell-based, S. cerevisiae, multiplex flow cytometry, primary screen (AID 1862; in the data active = percent of DMSO control GFP below about 86%;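 note: lower values mimic rapamycin by blocking the RPL19A rise seen in DMSO cells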); settings: S. cerevisiae RPL19A-GFP strain, flow cytometry fluorescence, 3 h; at 10 µM; stronger effect = lower value
# [2] = TOR pathway GLN3 branch reporter MEP2-GFP changes – S. cerevisiae, multiplex flow cytometry, primary screen (AID 1867;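 active = GFP response, as percent of the DMSO control, above the screen-wide mean plus 3 SD, about 139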;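 note: median GFP channel fluorescence of barcode-gated MEP2-GFP cells measured by flow cytometry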); settings: S. cerevisiae MEP2-GFP strain, 3 h, at 10 µM, stronger effect = higher value, 100% means same as DMSO wells
# [3] = TOR pathway RTG branch CIT2 reporter changes – S. cerevisiae, GFP fusion, multiplex flow cytometry, primary screen (AID 1870;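 active = percent response above a set limit, the screen-wide mean plus 3 SD, cut at about 130% in these data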;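 note: barcoded CIT2-GFP strain pooled with four other GFP strains with rapamycin as positive control; median GFP fluorescence per well over plate mean of DMSO wells so 100% = DMSO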); settings: S. cerevisiae CIT2-GFP expression, 3 h, at 10 µM, stronger effect = higher value
# [4] = TOR pathway LAP4-GFP level changes – S. cerevisiae, multiplex flow cytometry, primary screen (AID 1873); settings: S. cerevisiae LAP4-GFP expression, 3 h, at 10 µM, stronger effect = higher value
# [5] = yeast AGP1-GFP level changes, GLN3 branch – cell-based, multiplex flow cytometry, S. cerevisiae, primary screen (AID 1887;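 active = GFP signal above the screen-wide mean plus 3 SD, that is over about 124.5% of the solvent control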;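 note: AGP1-GFP fusion strain of S. cerevisiae within a five-strain barcoded multiplex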); settings: 3 h, at 10 µM, stronger effect = higher value
# [6] = reduced mouse 2C T cell binding to pMHC/ICAM-1 vesicles – MLPCN validation set, flow cytometry, LFA-1/ICAM-1 modulator project, pilot screen (AID 2523;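 active = response below a set limit, under 55% cells CD8-positive and vesicle-bound, and CD8 cells' 90th-percentile brightness under 279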;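 for vesicle binding response: mean PE anti-B7-1 fluorescence of CD8+ cells relative to row control; 100% = QL9-loaded vesicles with DMSO vehicle in the same plate row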); settings: 2C mouse CD8+ T cells, at 7 µM, stronger effect = lower value; double positive events: measured here: CD8+/vesicle+ event percentage
# [7] = target: Integrin beta-1 (Homo sapiens) + Integrin alpha-4 (Homo sapiens) (UniProt P13612+P05556); assay: alpha4beta1 integrin LIBS antibody binding reduction – U937 cells, HUTS-21 mAb, flow cytometry, validation set, VLA-4 allosteric modulator project, pilot screen (AID 2674;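 active = inhibition above 50%, about 3 SD of the validation set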;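 note: antibody binding induced by the VLA-4 ligand LDV present at three times its Kd; 0% = LDV ligand with antibody and no compound and 100% = antibody without LDV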); settings: HUTS-21 LIBS mAb binding, at 6.7 µM, stronger effect = higher value, binding induced by LDV ligand
# Sequence of Integrin beta-1 (Homo sapiens) + Integrin alpha-4 (Homo sapiens) (P05556 whole entry, looked up): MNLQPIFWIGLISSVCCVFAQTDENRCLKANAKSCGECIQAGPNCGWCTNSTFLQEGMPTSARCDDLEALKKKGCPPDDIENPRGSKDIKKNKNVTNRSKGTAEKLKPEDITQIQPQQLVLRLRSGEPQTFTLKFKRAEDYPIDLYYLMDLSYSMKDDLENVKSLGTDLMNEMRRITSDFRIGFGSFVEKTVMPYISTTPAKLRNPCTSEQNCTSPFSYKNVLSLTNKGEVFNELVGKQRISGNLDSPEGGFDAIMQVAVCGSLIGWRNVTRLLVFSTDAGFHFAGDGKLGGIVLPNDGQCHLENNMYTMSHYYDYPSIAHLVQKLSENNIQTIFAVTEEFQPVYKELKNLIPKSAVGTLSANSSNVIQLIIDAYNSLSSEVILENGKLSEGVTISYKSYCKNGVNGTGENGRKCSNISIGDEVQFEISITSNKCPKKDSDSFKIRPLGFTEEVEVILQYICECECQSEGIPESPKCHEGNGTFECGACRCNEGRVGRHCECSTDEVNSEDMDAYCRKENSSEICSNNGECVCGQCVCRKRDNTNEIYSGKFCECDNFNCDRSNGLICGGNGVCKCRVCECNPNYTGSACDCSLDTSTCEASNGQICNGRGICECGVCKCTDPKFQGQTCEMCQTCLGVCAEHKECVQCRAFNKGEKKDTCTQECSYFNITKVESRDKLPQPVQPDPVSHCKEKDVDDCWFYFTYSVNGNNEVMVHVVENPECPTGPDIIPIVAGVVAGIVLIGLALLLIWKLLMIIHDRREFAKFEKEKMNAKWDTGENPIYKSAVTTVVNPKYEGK
# Sequence of Integrin beta-1 (Homo sapiens) + Integrin alpha-4 (Homo sapiens) (P13612 whole entry, looked up): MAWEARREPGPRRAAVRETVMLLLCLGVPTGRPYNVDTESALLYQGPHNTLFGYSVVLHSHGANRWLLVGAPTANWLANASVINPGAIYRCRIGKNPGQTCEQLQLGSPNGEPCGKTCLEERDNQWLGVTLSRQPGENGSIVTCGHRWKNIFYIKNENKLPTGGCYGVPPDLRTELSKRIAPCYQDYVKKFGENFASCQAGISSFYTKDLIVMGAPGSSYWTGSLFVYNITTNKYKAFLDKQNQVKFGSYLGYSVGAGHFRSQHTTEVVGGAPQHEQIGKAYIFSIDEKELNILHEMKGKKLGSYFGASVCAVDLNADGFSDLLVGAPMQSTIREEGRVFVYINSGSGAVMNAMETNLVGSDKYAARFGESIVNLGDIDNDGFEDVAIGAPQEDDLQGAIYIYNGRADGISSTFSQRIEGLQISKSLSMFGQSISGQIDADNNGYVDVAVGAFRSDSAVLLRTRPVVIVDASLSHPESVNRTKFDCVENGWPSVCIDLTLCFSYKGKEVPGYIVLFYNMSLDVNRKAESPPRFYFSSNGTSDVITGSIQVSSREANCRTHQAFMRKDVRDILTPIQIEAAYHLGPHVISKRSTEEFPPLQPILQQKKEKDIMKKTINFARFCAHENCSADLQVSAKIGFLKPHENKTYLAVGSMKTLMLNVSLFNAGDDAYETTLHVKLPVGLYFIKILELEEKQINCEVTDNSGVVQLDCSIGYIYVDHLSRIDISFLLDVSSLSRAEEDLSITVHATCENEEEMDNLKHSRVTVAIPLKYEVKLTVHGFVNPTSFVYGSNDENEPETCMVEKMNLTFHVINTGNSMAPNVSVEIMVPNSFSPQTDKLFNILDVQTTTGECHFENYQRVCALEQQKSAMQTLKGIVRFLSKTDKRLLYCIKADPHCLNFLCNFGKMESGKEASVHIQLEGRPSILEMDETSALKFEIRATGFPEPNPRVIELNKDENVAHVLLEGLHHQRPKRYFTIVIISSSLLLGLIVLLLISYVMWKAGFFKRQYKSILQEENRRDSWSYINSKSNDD
# [8] = calorie-restriction mimetic ROS inhibitors, yeast – validation compound set, pilot screen (AID 2706;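 active = superoxide response below 65% of plate, a cut near 3 SD across the whole screen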;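 note: yeast exposed to compound for one week at 30 degrees C before staining; 100% = mean of all compound wells on the same plate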); settings: S. cerevisiae aging, superoxide DHE fluorescence; at 10 µM; stronger effect = lower value
# [9] = target: Beta-adrenergic receptor kinase 1 (Homo sapiens) (UniProt P25098); assay: GRK2 binders displacing RNA aptamer, biochemical, validation, human GRK2, bead flow cytometry (AID 488806;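 active = aptamer binding inhibition above 30%, about 3 SD of noise from non-fluorescent compounds; inactive = inhibition at or below 30%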); settings: bead-bound GRK2, FAM-aptamer displacement, at 10 µM, stronger effect = higher value
# Sequence of Beta-adrenergic receptor kinase 1 (Homo sapiens) (P25098 whole entry, looked up): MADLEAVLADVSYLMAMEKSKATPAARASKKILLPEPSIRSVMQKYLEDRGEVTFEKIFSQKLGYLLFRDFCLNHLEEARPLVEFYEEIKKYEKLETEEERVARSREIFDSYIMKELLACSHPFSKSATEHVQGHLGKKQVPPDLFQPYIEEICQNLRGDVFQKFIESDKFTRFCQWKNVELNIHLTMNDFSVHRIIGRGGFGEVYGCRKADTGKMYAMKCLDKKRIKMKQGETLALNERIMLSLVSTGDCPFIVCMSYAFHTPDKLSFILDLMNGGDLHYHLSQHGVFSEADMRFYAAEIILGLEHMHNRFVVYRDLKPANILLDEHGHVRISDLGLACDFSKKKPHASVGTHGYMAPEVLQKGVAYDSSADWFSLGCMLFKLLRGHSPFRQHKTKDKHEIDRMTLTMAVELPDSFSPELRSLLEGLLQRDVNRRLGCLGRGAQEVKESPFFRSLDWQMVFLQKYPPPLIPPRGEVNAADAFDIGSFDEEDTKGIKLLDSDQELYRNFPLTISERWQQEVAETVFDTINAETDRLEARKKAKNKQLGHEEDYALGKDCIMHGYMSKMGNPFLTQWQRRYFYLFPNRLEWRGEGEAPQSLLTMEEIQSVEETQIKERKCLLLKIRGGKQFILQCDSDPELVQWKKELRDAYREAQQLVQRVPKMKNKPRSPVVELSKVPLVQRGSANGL
# [10] = target: Beta-2 adrenergic receptor (Homo sapiens) (UniProt P07550); assay: agonist-induced loss of surface beta2AR – cell-based, FAP fluorogen, flow cytometry, validation set, pilot screen (AID 504459;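 active = percent response above 42, roughly 3 SD of non-fluorescent test compounds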;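 note: agonist-driven loss of surface beta2AR via internalization measured by FAP dye flow cytometry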); settings: Am2.2-beta2AR cells, at 10 µM, stronger effect = higher value
# Sequence of Beta-2 adrenergic receptor (Homo sapiens) (P07550 whole entry, looked up): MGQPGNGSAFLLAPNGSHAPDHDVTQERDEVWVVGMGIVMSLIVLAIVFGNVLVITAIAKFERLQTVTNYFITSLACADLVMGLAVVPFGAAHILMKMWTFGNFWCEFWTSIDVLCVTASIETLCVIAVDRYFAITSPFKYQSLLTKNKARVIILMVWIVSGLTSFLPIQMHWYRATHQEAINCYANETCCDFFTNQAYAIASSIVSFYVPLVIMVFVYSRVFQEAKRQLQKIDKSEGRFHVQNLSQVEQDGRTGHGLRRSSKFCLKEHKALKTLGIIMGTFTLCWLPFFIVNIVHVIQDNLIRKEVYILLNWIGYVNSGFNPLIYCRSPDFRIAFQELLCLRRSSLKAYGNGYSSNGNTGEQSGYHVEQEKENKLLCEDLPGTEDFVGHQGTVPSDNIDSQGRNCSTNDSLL
# [11] = target: AP-2 complex subunit beta (Homo sapiens) (UniProt P63010); assay: beta-arrestin/AP2 interaction blockers – biochemical, validation set, GST-AP2 beads, flow cytometry, pilot screen (AID 504541;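 active = inhibition above 54%, about 3 SD of non-fluorescent compounds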;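 note: AP2 carries R879A mutation and is captured from E. coli lysate; bead-bound FITC arrestin peptide fluorescence measuring arrestin peptide binding to AP2; 0% = DMSO wells and 100% = excess unlabeled arrestin peptide control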); settings: FITC arrestin peptide, at 10 µM, stronger effect = higher value, AP2 beta2 appendage fragment, R879A mutant
# Sequence of AP-2 complex subunit beta (Homo sapiens) (P63010 whole entry, looked up, the tested form may be a part, one chain of several): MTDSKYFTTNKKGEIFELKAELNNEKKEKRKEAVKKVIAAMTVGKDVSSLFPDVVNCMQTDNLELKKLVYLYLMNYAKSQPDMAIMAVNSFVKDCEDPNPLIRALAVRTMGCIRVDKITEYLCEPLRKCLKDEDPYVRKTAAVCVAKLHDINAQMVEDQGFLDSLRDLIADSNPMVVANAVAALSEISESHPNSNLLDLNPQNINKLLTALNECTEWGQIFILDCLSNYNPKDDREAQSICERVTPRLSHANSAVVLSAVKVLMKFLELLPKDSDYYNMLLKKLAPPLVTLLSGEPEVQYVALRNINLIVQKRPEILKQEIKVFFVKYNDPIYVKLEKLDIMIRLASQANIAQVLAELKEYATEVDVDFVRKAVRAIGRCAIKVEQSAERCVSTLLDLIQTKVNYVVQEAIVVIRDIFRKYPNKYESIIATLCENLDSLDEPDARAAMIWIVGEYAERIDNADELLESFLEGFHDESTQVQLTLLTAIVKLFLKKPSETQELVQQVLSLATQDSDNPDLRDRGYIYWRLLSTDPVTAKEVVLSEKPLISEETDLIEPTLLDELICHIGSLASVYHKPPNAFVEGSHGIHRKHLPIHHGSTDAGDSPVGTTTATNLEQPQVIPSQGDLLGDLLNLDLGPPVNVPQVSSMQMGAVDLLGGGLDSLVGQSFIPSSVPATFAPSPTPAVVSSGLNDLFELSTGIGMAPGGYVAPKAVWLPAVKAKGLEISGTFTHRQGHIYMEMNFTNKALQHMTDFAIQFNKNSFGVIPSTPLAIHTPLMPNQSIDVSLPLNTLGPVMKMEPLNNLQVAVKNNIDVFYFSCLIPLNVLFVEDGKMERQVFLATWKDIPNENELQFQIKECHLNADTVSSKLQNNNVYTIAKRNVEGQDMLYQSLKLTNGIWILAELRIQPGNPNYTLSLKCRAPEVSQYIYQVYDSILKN
# [12] = cytosolic pH regulators acting via V-ATPase – S. cerevisiae, pHLuorin, HTS validation (AID 504600; in the data active = response above about 15%;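 note: plate controls were DMSO for no effect and reference compound for full effect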); settings: V-ATPase proton transport, at 10 µM, stronger effect = higher value
# [13] = tested on: anti-desmoglein-3 scFv antibody binding to human DSG3; assay: blockers of pathogenic pemphigus antibody–desmoglein-3 binding – biochemical, validation compound set, bead-based, flow cytometry, pilot screen (AID 588368;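 active = binding below the plate cutoff, the plate median minus 3 SD, with a reading above zero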;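 note: signal is the median channel fluorescence of bead-bound GFP antibody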); settings: Protein G beads, DSG3-Fc, scFv-GFP binding, at 10 µM, stronger effect = lower value
# [14] = Nile Red efflux blockade in pump-expressing yeast – validation compound set, multiplex, phenotypic, pilot screen (AID 588506;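 active = efflux inhibition above 0.42, the validation set average plus 4 SD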;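 note: Nile Red retained in cells so higher fluorescence means more efflux inhibition; 0 = negative control wells and 1 = enniatin B 25 µM full block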); settings: S. cerevisiae pump-expressing triplex, Nile Red efflux flow cytometry; at 10 µM; stronger effect = higher value; the pumps come from Candida albicans
# [15] = target: ATP-binding cassette sub-family B member 6 (Homo sapiens) (UniProt Q9NP58); assay: blockers of ABCB6-driven porphyrin uptake – K562-ABCB6 cells, flow cytometry, validation set, pilot screen (AID 588550;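 active = inhibition above the screen-wide mean plus 3 SD, about 51%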;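 note: 0% = DMSO wells and 100% = benzethonium chloride 70 µM positive control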); settings: K562-ABCB6 porphyrin accumulation, 1 h, at 10 µM, stronger effect = higher value
# Sequence of ATP-binding cassette sub-family B member 6 (Homo sapiens) (Q9NP58 whole entry, looked up): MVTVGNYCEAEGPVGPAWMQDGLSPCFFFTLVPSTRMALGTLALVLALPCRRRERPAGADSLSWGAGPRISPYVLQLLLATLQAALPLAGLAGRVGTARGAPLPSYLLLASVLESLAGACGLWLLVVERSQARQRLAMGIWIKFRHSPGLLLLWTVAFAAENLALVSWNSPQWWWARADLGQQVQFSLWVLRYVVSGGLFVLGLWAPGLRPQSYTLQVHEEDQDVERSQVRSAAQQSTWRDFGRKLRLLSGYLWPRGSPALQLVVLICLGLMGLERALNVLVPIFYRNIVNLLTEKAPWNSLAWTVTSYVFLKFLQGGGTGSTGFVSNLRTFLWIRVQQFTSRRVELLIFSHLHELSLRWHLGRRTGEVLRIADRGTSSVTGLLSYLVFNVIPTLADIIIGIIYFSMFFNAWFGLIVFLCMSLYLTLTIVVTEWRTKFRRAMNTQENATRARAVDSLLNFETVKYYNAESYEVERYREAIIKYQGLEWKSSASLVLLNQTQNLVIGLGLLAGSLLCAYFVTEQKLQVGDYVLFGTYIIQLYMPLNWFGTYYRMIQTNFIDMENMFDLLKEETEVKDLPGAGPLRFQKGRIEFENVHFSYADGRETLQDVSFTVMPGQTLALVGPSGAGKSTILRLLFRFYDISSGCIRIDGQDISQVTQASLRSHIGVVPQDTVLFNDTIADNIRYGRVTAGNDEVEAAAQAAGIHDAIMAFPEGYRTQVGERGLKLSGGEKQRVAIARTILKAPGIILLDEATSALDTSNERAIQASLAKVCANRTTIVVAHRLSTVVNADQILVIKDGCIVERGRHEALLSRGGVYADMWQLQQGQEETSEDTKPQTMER
# [16] = AML differentiation inducers, ER-HoxA9 marrow cells – cell-based, GFP/MAC1 double positive, flow cytometry, validation set, primary screen (AID 588685;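 active = differentiation response of at least 50%, scaled between solvent and reference control, from cells with both markers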;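 note: compound exposure lasts four days before antibody staining and flow analysis; 0% = DMSO wells and 100% = 5 µM fulvestrant positive control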); settings: stronger effect = higher value, normalized: vehicle 0, fulvestrant 100
SMILES,percent of DMSO control GFP [1],GFP response vs DMSO [2],percent response of DMSO control [3],GFP response vs DMSO [4],"GFP response, % of DMSO [5]",double positive events [6] [%],vesicle binding response [6],inhibition [7],superoxide response (% of plate) [8],aptamer binding inhibition [9],response [10],inhibition [11],response [12],binding (% of control) [13],efflux inhibition (fraction of control) [14],inhibition [15],differentiation response [16]
COc1ccc(CN2CCCC(C(=O)c3ccc(Cl)cc3)C2)cc1Cn1cccn1 (stereo not drawn),104% (inactive),105% (inactive),99.7% (inactive),95.9% (inactive),100% (inactive),61.3,182% (inactive),-9.13% (inactive),79.4% (inactive),-4% (inactive),30.8% (inactive),-0.55% (inactive),1.1% (inactive),98.5% (inactive),0.05 (inactive),12% (inactive),-3.11% (inactive)
CC(=O)CC(c1ccc([N+](=O)[O-])cc1)c1c(O)c2ccccc2oc1=O (stereo not drawn),107% (inactive),105% (inactive),105% (inactive),118% (inactive),114% (inactive),60.4,115% (inactive),-5.11% (inactive),105% (inactive),-1% (inactive),-6.11% (inactive),1.39% (inactive),1.39% (inactive),99% (inactive),0.4 (inactive),2% (inactive),-11.9% (inactive)
CCOc1ccc2oc(-c3ccccc3)c(C(=O)O)c2c1,97.8% (inactive),108% (inactive),100% (inactive),110% (inactive),105% (inactive),65.1,204% (inactive),5.69% (inactive),102% (inactive),6% (inactive),-17.2% (inactive),7.05% (inactive),1.4% (inactive),101% (inactive),-0.04 (inactive),9% (inactive),1.91% (inactive)
CC(C(=O)O)c1cccc(C(=O)c2ccccc2)c1 (stereo not drawn),102% (inactive),107% (inactive),97.6% (inactive),110% (inactive),107% (inactive),67.3,145% (inactive),4.27% (inactive),97.3% (inactive),4% (inactive),6.64% (inactive),-7.83% (inactive),-2.55% (inactive),101% (inactive),0.36 (inactive),20% (inactive),-7.5% (inactive)
Cc1ccsc1C1NC(=O)c2ccccc2N1 (stereo not drawn),103% (inactive),95.2% (inactive),94.8% (inactive),93.1% (inactive),93.8% (inactive),59.5,266% (inactive),0.94% (inactive),102% (inactive),1% (inactive),-6.32% (inactive),-5.8% (inactive),-1.97% (inactive),97.6% (inactive),-0.28 (inactive),6% (inactive),-15.2% (inactive)
O=C1c2ccccc2C2(c3ccccc3)NCCN12 (stereo not drawn),101% (inactive),102% (inactive),109% (inactive),95.9% (inactive),99.8% (inactive),59.5,122% (inactive),-14.5% (inactive),92.9% (inactive),0% (inactive),-0.82% (inactive),6.52% (inactive),11.8% (inactive),104% (inactive),-0.19 (inactive),3% (inactive),-14.8% (inactive)
Cc1nc(N)sc1C(=O)N/N=C/c1ccco1,105% (inactive),107% (inactive),109% (inactive),114% (inactive),115% (inactive),62.5,145% (inactive),-3.77% (inactive),89.3% (inactive),-1% (inactive),-0.95% (inactive),6.36% (inactive),-5.39% (inactive),105% (inactive),0.08 (inactive),-15% (inactive),-4.57% (inactive)
CCc1cc2c(C)cc(=O)oc2cc1OC(=O)C1CCCN1C(=O)OC(C)(C)C (stereo not drawn),103% (inactive),95.2% (inactive),110% (inactive),82% (inactive),96.3% (inactive),57.4,247% (inactive),0.94% (inactive),92.9% (inactive),2% (inactive),19.6% (inactive),-11.6% (inactive),1.36% (inactive),103% (inactive),-0.03 (inactive),6% (inactive),-20% (inactive)
CC1(C)S[C@@H]2[C@H](NC(=O)Cc3ccccc3)C(=O)N2[C@H]1C(=O)O,105% (inactive),102% (inactive),98.3% (inactive),101% (inactive),119% (inactive),66.2,185% (inactive),15.1% (inactive),92.1% (inactive),3% (inactive),-19.9% (inactive),1.23% (inactive),-1.26% (inactive),99.7% (inactive),0.08 (inactive),10% (inactive),2.89% (inactive)
